Read-out in assay [1]: TIMP metallopeptidase inhibitor 1 (TIMP1), TIMP1 (gene 7076)
Briefly: BSK_hDFCGF_TIMP1: BioMAP Diversity Plus: hDFCGF Assay for TIMP metallopeptidase inhibitor 1 (TIMP1) Biomarker Activity (AID 2283062). The following applies: primary human foreskin fibroblasts; actives raise or lower the signal. The method in brief: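 TIMP-1 measured by ELISA 24 h after chemical dosing of primary human skin fibroblasts, with gain or loss fitted relative to DMSO. Parallel SRB staining (560 nm) monitored overt cytotoxicity.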

Read-out in assay [2]: Monokine induced gamma interferon (MIG), CXCL9 (gene 4283)
Briefly: BSK_hDFCGF_MIG: BioMAP Diversity Plus: hDFCGF Assay for Monokine induced gamma interferon (MIG) Biomarker Activity (AID 2283063). The settings on record: primary human foreskin fibroblasts; actives raise or lower the signal. The gist of the method: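 Human primary foreskin fibroblasts in the hDFCGF system, exposed to test chemical for 24 h; MIG measured by ELISA. Bidirectional curve fitting against DMSO negative control as activity baseline.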

Read-out in assay [3]: Plasminogen activator inhibitor-1 (PAI1), SERPINE1 (gene 5054)
The assay can be described thus: BSK_hDFCGF_PAI1: BioMAP Diversity Plus: hDFCGF Assay for Plasminogen activator inhibitor-1 (PAI1) Biomarker Activity (AID 2283066). The settings on record: primary human foreskin fibroblasts; actives raise or lower the signal. The method in brief:
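Human foreskin fibroblast primary cells, 24 h chemical exposure; PAI-1 measured by ELISA. Bidirectional fitting relative to DMSO; parallel cultures stained with SRB for total protein to flag overt cytotoxicity.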

Read-out in assay [4]: Intercellular Adhesion Molecule 1 (ICAM1), ICAM1 (gene 3383)
The assay can be described thus: BSK_KF3CT_ICAM1: BioMAP Diversity Plus: KF3CT Assay for Intercellular Adhesion Molecule 1 (ICAM1) Biomarker Activity (AID 2283067). The following applies: primary human keratinocytes with fibroblasts; actives raise or lower the signal. The gist of the method:
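Cell-surface ICAM-1 was measured by ELISA 24 h after dosing primary human skin keratinocytes co-cultured with fibroblasts. Parallel SRB staining tracked overt cytotoxicity. Gain or loss of signal was fitted relative to DMSO.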

Read-out in assay [5]: Interferon-gamma inducible Protein 10 (IP10), CXCL10 (gene 3627)
The assay can be described thus: BSK_KF3CT_IP10: BioMAP Diversity Plus: KF3CT Assay for Interferon-gamma inducible Protein 10 (IP10) Biomarker Activity (AID 2283068). The following applies: primary human keratinocytes with fibroblasts; actives raise or lower the signal. The gist of the method:
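Signal is secreted/surface IP-10 by ELISA in a human primary skin co-culture of keratinocytes and foreskin fibroblasts, taken 24 h post-dosing; DMSO served as negative control.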

Assay [6] in a line: BSK_KF3CT_SRB: Viability Assessment in the BioMAP Diversity Plus: KF3CT Assay (AID 2283069).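 Further: total protein by sulforhodamine B staining as a cytotoxicity measure; read 24 h after compound addition.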 The following applies: primary human keratinocytes with fibroblasts. The method in brief: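 Human primary keratinocyte plus foreskin fibroblast co-culture exposed to chemicals for 24 h. Total protein measured by 0.1% sulforhodamine B staining after 10% TCA fixation, read at 560 nm; bidirectional fitting versus DMSO baseline.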

Read-out in assay [7]: Interleukin-1 alpha (IL1a), IL1A (gene 3552)
Briefly: BSK_KF3CT_IL1a: BioMAP Diversity Plus: KF3CT Assay for Interleukin-1 alpha (IL1a) Biomarker Activity (AID 2283070). The following applies: primary human keratinocytes with fibroblasts; actives raise or lower the signal. The method in brief: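 Human keratinocyte plus foreskin fibroblast primary co-culture, sampled 24 h after chemical dosing. IL-1a measured by ELISA; responses fitted bidirectionally against DMSO baseline (negative control), so gain or loss of signal both count.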

Read-out in assay [8]: TIMP metallopeptidase inhibitor 2 (TIMP2), TIMP2 (gene 7077)
Briefly: BSK_KF3CT_TIMP2: BioMAP Diversity Plus: KF3CT Assay for TIMP metallopeptidase inhibitor 2 (TIMP2) Biomarker Activity (AID 2283071). The following applies: primary human keratinocytes with fibroblasts; actives raise or lower the signal. The method in brief: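 Co-culture of human primary keratinocytes and foreskin fibroblasts, measured 24 h after chemical dosing. TIMP-2 quantified by ELISA and fitted in both directions relative to DMSO. Cytotoxicity checked in parallel cultures by SRB total-protein staining.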

Read-out in assay [9]: Transforming growth factor beta 1 (TGFb1), TGFB1 (gene 7040)
The assay can be described thus: BSK_KF3CT_TGFb1: BioMAP Diversity Plus: KF3CT Assay for Transforming growth factor beta 1 (TGFb1) Biomarker Activity (AID 2283072). The following applies: primary human keratinocytes with fibroblasts; actives raise or lower the signal. The gist of the method:
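Human keratinocyte/foreskin fibroblast co-culture; TGF-b1 measured by ELISA 24 h after dosing, fitted bidirectionally versus DMSO. Cytotoxicity checked in parallel cultures by total protein (SRB staining, 560 nm).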

Read-out in assay [10]: C-C motif chemokine 2 (Homo sapiens) (UniProt P13500)
The assay can be described thus: BSK_KF3CT_MCP1: BioMAP Diversity Plus: KF3CT Assay for Monocyte Chemoattractant Protein 1 (MCP1/CCL2) Biomarker Activity (AID 2283073). The following applies: primary human keratinocytes with fibroblasts; actives raise or lower the signal. The method in brief: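 ELISA read-out of MCP-1, 24 h post-dose, in primary human skin keratinocytes co-cultured with fibroblasts. Parallel SRB staining monitors cytotoxicity; changes fitted both directions relative to DMSO.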

Read-out in assay [11]: Matrix Metallopeptidase 9 (MMP9), MMP9 (gene 4318)
Briefly: BSK_KF3CT_MMP9: BioMAP Diversity Plus: KF3CT Assay for Matrix Metallopeptidase 9 (MMP9) Biomarker Activity (AID 2283074).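 On AC50: MMP9 protein level quantified by ELISA in the co-culture.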 The settings on record: primary human keratinocytes with fibroblasts; actives raise or lower the signal. The method in brief: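 Keratinocyte plus foreskin fibroblast human primary skin co-culture was dosed with chemical and MMP-9 was quantified by ELISA 24 h later. Bidirectional curve fitting used DMSO as negative control and activity baseline.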

Read-out in assay [12]: urokinase plasminogen activator (uPA), PLAU (gene 5328)
The assay can be described thus: BSK_KF3CT_uPA: BioMAP Diversity Plus: KF3CT Assay for urokinase plasminogen activator (uPA) Biomarker Activity (AID 2283075). The following applies: primary human keratinocytes with fibroblasts; actives raise or lower the signal. The method in brief: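 Human keratinocyte plus foreskin fibroblast primary co-culture exposed to chemical for 24 h. uPA levels were quantified by ELISA, and activity was fitted bidirectionally against a DMSO negative-control baseline.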

Read-out in a further assay: CD40, CD40 (gene 958)
Briefly: BSK_LPS_CD40: BioMAP Diversity Plus: LPS Assay for CD40 Biomarker Activity (AID 2283076). The following applies: primary human HUVEC with PBMC; actives raise or lower the signal. The method in brief:
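In the LPS system of human endothelial cells with peripheral blood mononuclear cells, CD40 levels were read by ELISA 24 h post-treatment. Signal changes in either direction were fitted against the DMSO baseline, with parallel SRB protein staining.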

Read-out in assay [13]: E-selectin (Homo sapiens) (UniProt P16581)
The assay can be described thus: BSK_LPS_Eselectin: BioMAP Diversity Plus: LPS Assay for Eselectin Biomarker Activity (AID 2283077). The following applies: primary human HUVEC with PBMC; actives raise or lower the signal. The gist of the method:
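E-selectin ELISA on LPS-stimulated endothelial cell/PBMC co-cultures, read 24 h post-treatment; gains and losses fitted against DMSO. Parallel SRB staining (0.1% SRB after 10% TCA fixation, 560 nm) flags overt cytotoxicity.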

Read-out in assay [14]: Interleukin-8 (IL8), CXCL8 (gene 3576)
Briefly: BSK_LPS_IL8: BioMAP Diversity Plus: LPS Assay for Interleukin-8 (IL8) Biomarker Activity (AID 2283078). The following applies: primary human HUVEC with PBMC; actives raise or lower the signal. The method in brief:
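ELISA read-out of IL-8 after 24 h chemical treatment of LPS-activated endothelial/PBMC human primary co-cultures. Changes either up or down relative to DMSO; overt cytotoxicity checked by sulforhodamine B staining in parallel wells.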

Assay [15] in a line: BSK_LPS_SRB: Viability Assessment in the BioMAP Diversity Plus: LPS Assay (AID 2283079).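 Further: total protein by sulforhodamine B absorbance as a cytotoxicity measure; measured one day after compound addition.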 The following applies: primary human HUVEC with PBMC. The gist of the method: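 SRB viability endpoint: cells fixed with 10% TCA, stained with 0.1% SRB, read at 560 nm, 24 h post-dose. HUVEC/PBMC co-culture; signal change in either direction scored relative to DMSO.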
Read-out in assay [16]: Interleukin-1 alpha (IL1a), IL1A (gene 3552)
The assay can be described thus: BSK_LPS_IL1a: BioMAP Diversity Plus: LPS Assay for Interleukin-1 alpha (IL1a) Biomarker Activity (AID 2283080). The following applies: primary human HUVEC with PBMC; actives raise or lower the signal. The method in brief:
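Readout is IL-1a level by ELISA, 24 h post-dose, fitted as gain or loss relative to DMSO. System: LPS-activated human primary co-culture of vascular endothelium and peripheral blood mononuclear cells, with parallel SRB total-protein cytotoxicity.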

Read-out in assay [17]: Monocyte Chemoattractant Protein-1 (MCP1), CCL2 (gene 6347)
The assay can be described thus: BSK_LPS_MCP1: BioMAP Diversity Plus: LPS Assay for Monocyte Chemoattractant Protein-1 (MCP1) Biomarker Activity (AID 2283081). The following applies: primary human HUVEC with PBMC; actives raise or lower the signal. The gist of the method:
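Secreted MCP-1 read by ELISA at 24 h post-dosing in an LPS-activated co-culture of endothelial cells with peripheral blood mononuclear cells. Fits run in both directions, DMSO as baseline; parallel SRB staining tracks overt cytotoxicity.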

Read-out in assay [18]: Matrix Metallopeptidase 1 (MMP1), MMP1 (gene 4312)
The assay can be described thus: BSK_hDFCGF_MMP1: BioMAP Diversity Plus: hDFCGF Assay for Matrix Metallopeptidase 1 (MMP1) Biomarker Activity (AID 2283064). The settings on record: primary human foreskin fibroblasts; actives raise or lower the signal. The gist of the method:
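Primary human foreskin fibroblasts in the hDFCGF system were dosed with test chemical, and MMP1 was measured by ELISA 24 h later. Values come from bidirectional curve fitting against the DMSO baseline.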

Calls of active or inactive are those of the source. How the source made its calls: active means hit-call score of the fitted dose curve at least 0.9, where 1 is the maximum; inactive means score below 0.9.

Chain of E-selectin (Homo sapiens) (P16581 whole entry, looked up): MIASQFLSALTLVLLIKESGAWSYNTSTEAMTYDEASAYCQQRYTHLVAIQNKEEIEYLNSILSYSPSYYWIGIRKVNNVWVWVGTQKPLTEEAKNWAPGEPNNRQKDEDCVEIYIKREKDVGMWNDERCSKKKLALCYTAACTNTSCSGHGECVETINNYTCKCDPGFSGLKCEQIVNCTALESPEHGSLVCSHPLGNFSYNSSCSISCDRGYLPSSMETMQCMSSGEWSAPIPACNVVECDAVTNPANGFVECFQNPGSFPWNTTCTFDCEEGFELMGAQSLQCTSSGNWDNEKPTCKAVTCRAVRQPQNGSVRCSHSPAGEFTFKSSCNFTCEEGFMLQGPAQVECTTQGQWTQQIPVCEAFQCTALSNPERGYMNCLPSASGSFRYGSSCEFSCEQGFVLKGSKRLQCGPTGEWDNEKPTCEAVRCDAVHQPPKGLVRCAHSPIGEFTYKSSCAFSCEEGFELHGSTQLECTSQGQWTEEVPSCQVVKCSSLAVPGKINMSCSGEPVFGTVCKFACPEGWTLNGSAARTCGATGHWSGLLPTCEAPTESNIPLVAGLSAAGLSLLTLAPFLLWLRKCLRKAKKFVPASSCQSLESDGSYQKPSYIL

Take `Nc1cc(Cl)cc(C(=O)O)c1Cl`: the outcome in assay [1], in assay [2], in assay [3], in assay [4], in assay [5] and in assay [6] was inactive. Moreover, the outcome in assay [7], in [8], in assay [9], in assay [10], in assay [11] and in assay [12] was inactive. Further, the outcome is “inactive” with CD40, CD40 (gene 958); “inactive” in assay [13]; “inactive” in [14]; “inactive” in assay [15]; “inactive” in assay [16]; “inactive” in [17].

What is called AC50 is the concentration giving half of the maximal activity seen. As for `CCOC(=O)[C@]1(c2ccccc2)Oc2ccccc2[C@@H]1N`, the AC50 in [1] was 30.2 µM (active); in assay [11], 31 µM (active); in the assay with CD40, CD40 (gene 958) it was 32.9 µM (active); in assay [14] it was 36.1 µM (active). Also, the result in assay [18], in assay [4], in assay [5], in assay [6], in assay [7] and in assay [8] was inactive. In addition, the outcome in assay [9], in assay [10], in [12], in assay [13], in assay [15] and in [16] was inactive. Moreover, in assay [17], the result was inactive.

As to `C1=Cc2cccc3cccc1c23`, the outcome in assay [1], in assay [2], in [3], in assay [4], in assay [5] and in assay [6] was inactive. For the same compound, the outcome in assay [7], in assay [8], in assay [9], in [10], in [11] and in assay [12] was inactive. The outcome with CD40, CD40 (gene 958) was “inactive”; in assay [13] it was “inactive”; in assay [14], “inactive”; in [15] it was “inactive”; in [16] it was “inactive”; in assay [17], “inactive”.

Consider `CCCCCCCCCCCCCN1CC(C)OC(C)C1` (stereo not given), for which the result in assay [1], in assay [2], in assay [4], in [5], in assay [6] and in assay [7] was inactive. The outcome was “inactive” in assay [8]; “inactive” in [9]; “inactive” in [10]; “inactive” in [11]; “inactive” in [12]; “inactive” with CD40, CD40 (gene 958). The outcome in assay [13], in assay [14], in [15], in assay [16] and in assay [17] was inactive.

Values taken from PubChem BioAssay (EPA / NIEHS).
